# Results filed as inconclusive are left out. Entries that show only a call come without a potency. The source made the active and inactive calls. Unless noted, calls come from the whole dose curve.
# How the values were obtained:
# [1] = molecular target: Gonadotropin-releasing hormone receptor (Homo sapiens) (UniProt P30968); test: Human gonadotropin-releasing hormone receptor (GnRHR) small molecule agonists, calcium flux assay in GnRHR-HEK293 cells (AID 1920063); note: nearly all actives have a fitted effect of over 35% in size
# Chain of Gonadotropin-releasing hormone receptor (Homo sapiens) (P30968 whole entry, looked up): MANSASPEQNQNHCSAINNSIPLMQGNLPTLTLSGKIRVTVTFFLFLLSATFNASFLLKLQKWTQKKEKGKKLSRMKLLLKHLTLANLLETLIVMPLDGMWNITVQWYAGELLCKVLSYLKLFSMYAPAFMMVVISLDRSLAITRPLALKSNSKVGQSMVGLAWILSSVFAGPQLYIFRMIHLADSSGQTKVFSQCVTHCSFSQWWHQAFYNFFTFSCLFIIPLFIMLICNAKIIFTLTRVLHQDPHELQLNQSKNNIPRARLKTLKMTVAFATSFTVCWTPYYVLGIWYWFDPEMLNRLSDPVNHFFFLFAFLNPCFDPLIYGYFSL
# Method in brief: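 Fluorescence kinetics (480 nm excitation, 540 nm emission; 3 min, 1 s steps) report calcium mobilisation in human GnRHR-HEK293 cells in agonist mode. Dye incubation: 1 h, 37 C.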
# [2] = G protein-coupled receptor (GPCR) small molecule agonists, calcium flux assay: HEK293 wild type cell line counter screen (AID 1920065)
# Method in brief: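 Readout: fluorescence at 480 nm excitation/540 nm emission, sampled at 1 s intervals for 3 min. Cells had been cultured 18 h, then dye-loaded 1 h at 37 C before compound or ATP addition.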
# [3] = p53 small molecule agonists, cell-based qHTS assay with human liver microsomes (AID 1963577);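 note: p53 response element beta-lactamase reporter cells with liver microsomes plus NADPH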
# Method in brief: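 HLM-supplemented p53RE-bla reporter assay: 16 h compound exposure at 37 C, microsomes and NADPH each 0.5 mg/mL final, read by fluorescence intensity.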
# [4] = p53 small molecule agonists, cell-based qHTS assay with rat liver microsomes (AID 1963578)
# Method in brief: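 Quantitative HTS of the Tox21 10K library: p53RE-bla cells, rat liver microsomes plus NADPH at 0.5 mg/mL final each, 16 h at 37 C, beta-lactamase fluorescence detection.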
# [5] = p53 small molecule agonists, cell-based qHTS assay with human liver microsomes: qHTS cell viability counter screen (AID 1963579); note: nearly all actives have a fitted effect of over 45% in size; note: potency is the fitted concentration of half-maximal effect
# Method in brief: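 Viability of p53RE-bla cells is measured as CellTiter-Glo luminescence following a 16 h, 37 C incubation with compound, liver microsomes from human donors and NADPH.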
# [6] = p53 small molecule agonists, cell-based qHTS assay with rat liver microsomes: qHTS cell viability counter screen (AID 1963580); note: nearly all actives have a fitted effect of over 45% in size; note: potency is the fitted concentration of half-maximal effect
# Method in brief: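 In HCT-116 cells carrying a p53 response element-bla reporter, compounds were metabolically activated in situ by rat liver microsomes with NADPH over 16 h. Cell ATP content then served as the cytotoxicity measure.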
# [7] = p53 small molecule agonists, cell-based qHTS assay: qHTS cell viability counter screen (AID 1963581); note: nearly all actives have a fitted effect of over 45% in size; note: potency is the fitted concentration of half-maximal effect
# Method in brief: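 In the same plates used for the p53 bla reporter, HCT-116 cells given compounds for 16 h at 37 C received CellTiter-Glo; luminescence was recorded 30 min later at room temperature.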
# [8] = molecular target: 5-hydroxytryptamine receptor 2A (Homo sapiens) (UniProt P28223); test: 5-hydroxytryptamine receptor 2A (HTR2A) small molecule antagonists, cell-based qHTS assay (AID 1963586); note: nearly all actives have a fitted effect of over 45% in size
# Chain of 5-hydroxytryptamine receptor 2A (Homo sapiens) (P28223 whole entry, looked up): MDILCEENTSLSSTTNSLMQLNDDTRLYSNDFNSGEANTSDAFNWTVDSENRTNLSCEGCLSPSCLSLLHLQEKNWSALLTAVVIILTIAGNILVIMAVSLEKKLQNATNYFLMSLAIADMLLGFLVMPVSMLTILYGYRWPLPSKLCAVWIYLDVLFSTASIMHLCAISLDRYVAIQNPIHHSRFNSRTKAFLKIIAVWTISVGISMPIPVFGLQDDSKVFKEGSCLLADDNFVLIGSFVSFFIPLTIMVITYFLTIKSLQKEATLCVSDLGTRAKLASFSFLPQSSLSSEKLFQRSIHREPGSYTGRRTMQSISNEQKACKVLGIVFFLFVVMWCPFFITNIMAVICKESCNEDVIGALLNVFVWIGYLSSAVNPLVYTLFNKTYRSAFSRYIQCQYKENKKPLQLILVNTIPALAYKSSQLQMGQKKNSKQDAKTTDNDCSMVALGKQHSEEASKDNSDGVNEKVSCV
# Method in brief: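 Antagonist-mode intracellular calcium assay: DOI (4 nM) added after 5 min compound pre-incubation at room temperature to dye-loaded HTR2A-CHO cells. Fluorescence followed for 3 min, sampled every second.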
# [9] = molecular target: 5-hydroxytryptamine receptor 2A (Homo sapiens) (UniProt P28223); test: 5-hydroxytryptamine receptor 2A (HTR2A) small molecule agonists, cell-based qHTS assay (AID 1963587); note: nearly all actives have a fitted effect of over 30% in size
# Method in brief: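 HTR2A-CHO cells, plated 18 h at 37 C/5% CO2, dye-loaded 1 h at 37 C; compounds in DMSO added by pin tool (agonist mode). Intracellular calcium flux read as kinetic fluorescence on FDSS over 2 min at 1 s intervals.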
# [10] = molecular target: Muscarinic acetylcholine receptor M1 (Homo sapiens) (UniProt P11229); test: Cholinergic receptor muscarinic 1 (CHRM1) small molecule antagonists, cell-based qHTS assay (AID 1963588); note: nearly all actives have a fitted effect of over 40% in size
# Chain of Muscarinic acetylcholine receptor M1 (Homo sapiens) (P11229 whole entry, looked up): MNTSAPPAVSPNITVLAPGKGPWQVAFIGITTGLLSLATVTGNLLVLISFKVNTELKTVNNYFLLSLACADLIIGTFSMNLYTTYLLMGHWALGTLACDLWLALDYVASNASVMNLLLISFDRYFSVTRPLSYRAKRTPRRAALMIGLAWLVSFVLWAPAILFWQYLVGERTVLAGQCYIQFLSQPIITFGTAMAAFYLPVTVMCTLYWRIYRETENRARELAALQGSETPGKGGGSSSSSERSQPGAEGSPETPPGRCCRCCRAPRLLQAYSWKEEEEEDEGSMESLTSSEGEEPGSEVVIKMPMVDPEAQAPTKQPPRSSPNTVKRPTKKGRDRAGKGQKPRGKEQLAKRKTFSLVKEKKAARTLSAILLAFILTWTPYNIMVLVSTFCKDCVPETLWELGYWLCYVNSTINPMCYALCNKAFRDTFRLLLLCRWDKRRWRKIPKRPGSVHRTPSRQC
# Method in brief: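 CHRM1-CHO calcium-flux assay, antagonist mode. Cells were seeded 18 h, dye-loaded 1 h at 37 C and given compound for 5 min at RT, then acetylcholine was added at 50nM. FDSS fluorescence was read 3 min; 15 concentrations, three runs.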
# [11] = molecular target: Muscarinic acetylcholine receptor M1 (Homo sapiens) (UniProt P11229); test: Cholinergic receptor muscarinic 1 (CHRM1) small molecule agonists, cell-based qHTS assay (AID 1963589); note: nearly all actives have a fitted effect of over 35% in size
# Method in brief: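 Each compound was tested at 15 concentrations across three independent runs on dye-loaded CHO cells stably expressing human CHRM1, reading intracellular calcium fluorescence kinetically at 1 sec intervals.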
# [12] = cAMP Responsive Elements (CRE) small molecule agonists, cell-based qHTS assay (AID 1963590)
# Method in brief: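 Cell line: CRE-bla HEK 293T; medium DMEM/10% dialyzed FBS/0.1 mM NEAA/1 mM pyruvate/25 mM HEPES; 3 h compound exposure; beta-lactamase FRET readout after 2 h substrate loading at RT.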
# [13] = cAMP Responsive Elements (CRE) small molecule antagonists, cell-based qHTS assay (AID 1963591; active = well fitted inhibition curve with a large enough effect in the signal ratio in the repeat runs, not every such curve was filed as active; the % refers to the signal ratio)
# Method in brief: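 Inhibition of NKH477-driven (0.25 uM final) CRE-beta-lactamase signal in HEK293T cells, 3 h compound exposure at 37 °C, detected by FRET substrate fluorescence.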
# [14] = molecular target: Beta-2 adrenergic receptor (Homo sapiens) (UniProt P07550); test: Adrenergic beta2 receptor (ADRB2) small molecule antagonists, cell-based qHTS assay (AID 1963592); note: series mostly up to about 92 µM; nearly all actives have a fitted effect of over 50% in size
# Chain of Beta-2 adrenergic receptor (Homo sapiens) (P07550 whole entry, looked up): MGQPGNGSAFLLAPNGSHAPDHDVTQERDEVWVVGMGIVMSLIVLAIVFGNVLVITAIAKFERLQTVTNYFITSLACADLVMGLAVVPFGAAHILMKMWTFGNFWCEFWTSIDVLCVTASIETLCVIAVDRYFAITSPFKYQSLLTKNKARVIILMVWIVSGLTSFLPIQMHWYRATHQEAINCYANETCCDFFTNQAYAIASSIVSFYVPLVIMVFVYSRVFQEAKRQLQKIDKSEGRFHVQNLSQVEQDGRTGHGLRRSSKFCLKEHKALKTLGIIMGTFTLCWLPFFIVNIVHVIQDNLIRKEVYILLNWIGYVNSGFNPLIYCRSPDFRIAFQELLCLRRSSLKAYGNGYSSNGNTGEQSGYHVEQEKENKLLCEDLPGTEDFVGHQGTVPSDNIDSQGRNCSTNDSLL
# Method in brief: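 Cells (CHO, stable ADRB2 overexpression) incubated 18-20hr at 37C; compounds added from DMSO; agonist mix (1nM isoproterenol, 100uM IBMX, 25uM Ro-20-1724) added; 0.5hr RT; d2-cAMP and anti-cAMP-cryptate added; 1hr RT; 665/615 nm read.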
# [15] = molecular target: D(2) dopamine receptor (Homo sapiens) (UniProt P14416); test: Dopamine D2 receptor (DRD2) small molecule antagonists, cell-based qHTS assay (AID 1963595; active = well fitted inhibition curve with a large enough effect in the signal ratio in the repeat runs, with a control signal flat; the % refers to the signal ratio; note: potency is the fitted concentration of half-maximal effect)
# Chain of D(2) dopamine receptor (Homo sapiens) (P14416 whole entry, looked up): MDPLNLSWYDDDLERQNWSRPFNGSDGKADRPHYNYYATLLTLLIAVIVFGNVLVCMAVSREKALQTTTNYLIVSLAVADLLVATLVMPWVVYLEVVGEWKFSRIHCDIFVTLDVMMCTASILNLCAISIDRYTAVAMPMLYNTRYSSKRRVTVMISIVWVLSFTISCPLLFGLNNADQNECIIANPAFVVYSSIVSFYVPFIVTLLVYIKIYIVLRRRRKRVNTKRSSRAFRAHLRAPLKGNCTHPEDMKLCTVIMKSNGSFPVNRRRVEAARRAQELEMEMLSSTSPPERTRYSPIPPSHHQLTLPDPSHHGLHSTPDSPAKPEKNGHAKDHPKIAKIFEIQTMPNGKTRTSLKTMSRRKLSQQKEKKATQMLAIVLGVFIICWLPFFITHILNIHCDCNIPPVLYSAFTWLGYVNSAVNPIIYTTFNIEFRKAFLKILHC
# Method in brief: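 Antagonism was scored as restored cAMP in HEK293-DRD2 cells. These cells were stimulated with 200 nM NKH477 and 12 nM quinpirole for 30 min at room temperature, in the presence of 0.1 mM Ro20-1724.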
# [16] = molecular target: KiSS-1 receptor (Homo sapiens) (UniProt Q969F8); test: Human kisspeptin (KISS1R) small molecule agonists, calcium flux assay in KISS1R-HEK293 cells (AID 1920064; active = well fitted activation curve with a large enough effect in the repeat runs)
# Chain of KiSS-1 receptor (Homo sapiens) (Q969F8 whole entry, looked up): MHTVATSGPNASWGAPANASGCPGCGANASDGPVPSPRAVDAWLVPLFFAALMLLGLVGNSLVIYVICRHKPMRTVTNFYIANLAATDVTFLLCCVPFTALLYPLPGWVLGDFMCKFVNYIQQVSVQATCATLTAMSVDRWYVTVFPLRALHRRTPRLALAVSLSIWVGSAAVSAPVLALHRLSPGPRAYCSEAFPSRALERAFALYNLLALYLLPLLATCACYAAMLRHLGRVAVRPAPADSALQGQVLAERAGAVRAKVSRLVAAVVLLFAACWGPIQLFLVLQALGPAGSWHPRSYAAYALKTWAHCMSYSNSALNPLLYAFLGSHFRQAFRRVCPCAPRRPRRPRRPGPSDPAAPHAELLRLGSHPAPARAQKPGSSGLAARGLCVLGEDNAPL
# Method in brief: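 Measures KISS1R agonism through calcium-sensitive dye fluorescence in stably transfected HEK293 cells, read for 3 min after pin-tool compound delivery; 15-point titrations in triplicate.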
# [17] = p53 small molecule agonists, cell-based qHTS assay (AID 1963582; active = well fitted activation curve with a large enough effect in the signal ratio in the repeat runs, not every such curve was filed as active; the % refers to the signal ratio)
# Method in brief: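 Compounds are pin-transferred in DMSO onto p53RE-bla cells and incubated 16 h at 37 C. The B/G FRET beta-lactamase substrate is then applied for 2 h at RT and fluorescence recorded.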
# [18] = molecular target: Beta-2 adrenergic receptor (Homo sapiens) (UniProt P07550); test: Adrenergic beta2 receptor (ADRB2) small molecule agonists, cell-based qHTS assay (AID 1963593); note: potency is the fitted concentration of half-maximal effect;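 for activation: CHO cells stably overexpressing human ADRB2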
# Method in brief: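 CHO cells stably over-expressing ADRB2 were plated overnight at 37C, then dosed with compounds plus a stimulation mix containing 100uM IBMX and 25uM Ro-20-1724 for 0.5hr at room temperature. cAMP was measured by HTRF competition, 1hr.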
# [19] = molecular target: D(2) dopamine receptor (Homo sapiens) (UniProt P14416); test: Dopamine D2 receptor (DRD2) small molecule agonists, cell-based qHTS assay (AID 1963594); note: nearly all actives have a fitted effect of over 35% in size
# Method in brief: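 HEK293 cells stably expressing DRD2 were cultured 24 h at 37 C, then given Ro20-1724 (0.1 mM final) and compounds for 10 min at room temperature. NKH477 (200nM) was then added for 30 min. cAMP was read by HTRF.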
# [20] = Nuclear factor erythroid 2-related factor 2/antioxidant responsive element (Nrf2/ARE) small molecule agonists: luciferase reporter gene qHTS assay in human keratinocytes (AID 1919969); note: nearly all actives have a fitted effect of over 35% in size; note: potency is the fitted concentration of half-maximal effect
SMILES,Potency [1],outcome [2],Potency [3],Potency [4],Potency [5],Potency [6],Potency [7],Potency [8],Potency [9],Potency [10],Potency [11],Potency [12],Potency [13],Potency [14],Potency [15],outcome [16],Potency [17],Potency [18],Potency [19],Potency [20]
CCCCCOC(=O)CCC,inactive,inactive,inactive,inactive,inactive,inactive,inactive,inactive,inactive,inactive,inactive,inactive,inactive,inactive,inactive,,,,,
CCCC1CCC(=O)O1 (stereo not drawn),,inactive,inactive,inactive,inactive,inactive,,inactive,inactive,inactive,inactive,inactive,,inactive,,inactive,inactive,inactive,,
O=C1C(=O)c2ccccc2C(O)=C1C1CCC(c2ccc(Cl)cc2)CC1 (stereo not drawn),inactive,,inactive,inactive,inactive,inactive,inactive,inactive,inactive,inactive,inactive,inactive,inactive,inactive,inactive,inactive,,,inactive,
O=C(CCCCCCCCC#CI)Oc1ccccc1,,inactive,inactive,inactive,,inactive,inactive,inactive,inactive,inactive,inactive,,inactive,,inactive,inactive,inactive,inactive,inactive,
Cc1cn([C@@H]2O[C@H](CO)[C@@H](O)[C@@H]2F)c(=O)[nH]c1=O,inactive,inactive,inactive,inactive,inactive,inactive,,,inactive,inactive,inactive,inactive,inactive,inactive,inactive,,inactive,,inactive,
CCOCC(O)COc1ccc(NC(=O)CC[S+](C)C)cc1 (stereo not drawn),inactive,inactive,inactive,inactive,,,inactive,inactive,inactive,inactive,inactive,inactive,inactive,inactive,inactive,inactive,inactive,,,
CC(C)CCCCCCOC(=O)c1ccc(C(=O)OCCCCCCC(C)C)c(C(=O)OCCCCCCC(C)C)c1,inactive,inactive,inactive,inactive,,,inactive,inactive,inactive,inactive,inactive,inactive,inactive,inactive,,inactive,inactive,,inactive,
C=CC(=O)OCC(CO)(COCC(COC(=O)C=C)(COC(=O)C=C)COC(=O)C=C)COC(=O)C=C,inactive,inactive,inactive,,3.2 µM (active),35.9 µM (active),14.3 µM (active),inactive,inactive,inactive,inactive,,,,27 µM (active),inactive,,30.3 µM (active),inactive,
CCN(CC)c1ccc(C(=C2C=CC(=[N+](CC)CC)C=C2)c2ccc(S(=O)(=O)O)cc2S(=O)(=O)[O-])cc1,,inactive,inactive,inactive,,18.2 µM (active),9.13 µM (active),inactive,,inactive,,inactive,inactive,,,,inactive,,,
OCCNCc1ccccc1,inactive,inactive,,inactive,,inactive,inactive,,inactive,inactive,inactive,inactive,inactive,inactive,inactive,inactive,inactive,,inactive,
OCC(CBr)(CBr)CBr,inactive,inactive,inactive,,inactive,inactive,inactive,inactive,inactive,inactive,inactive,inactive,inactive,inactive,inactive,inactive,inactive,,inactive,
O=C(O)c1cn(C2CC2)c2cc(Cl)c(F)cc2c1=O,inactive,inactive,inactive,inactive,inactive,inactive,inactive,,inactive,inactive,inactive,,,inactive,inactive,inactive,inactive,,inactive,13.3 µM (active)
COc1cc(-c2ccc(N=C=O)c(OC)c2)ccc1N=C=O,inactive,inactive,inactive,inactive,inactive,inactive,inactive,inactive,inactive,inactive,inactive,inactive,inactive,inactive,inactive,inactive,inactive,,inactive,inactive
CCCCNc1c(C(=O)OCC)c(C)nc2c1cnn2CC,inactive,inactive,inactive,inactive,inactive,inactive,inactive,inactive,inactive,inactive,inactive,,,inactive,inactive,inactive,inactive,inactive,inactive,inactive
CCCCc1nc(Cl)c(CO)n1Cc1ccc(-c2ccccc2-c2nn[nH]n2)cc1,inactive,inactive,inactive,inactive,inactive,inactive,inactive,,,,,inactive,,,inactive,inactive,inactive,,inactive,inactive
CCCc1ncc(C(=O)O)s1,inactive,inactive,inactive,inactive,inactive,inactive,inactive,inactive,,inactive,inactive,inactive,inactive,,,inactive,inactive,,inactive,inactive

# Source: PubChem BioAssay (Tox21)
